SMN2 splice up: increases expression of the SMN2 splice variant | HEK293 SMN2-luciferase splicing reporter, luminescence, 30-36 h | Potency, µM (titrated, usually from 46.1 µM), for the others: top-dose activity change, positive = activation, actives largely listed as activators | 2.8% of 210,000 active | AID 1458; note: % of control where 0% means no effect; nearly all actives have a fitted effect of over 55% in size
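qHTS luciferase splicing reporter: luminescence rises when SMN2 exon 7 is included in transfected HEK293 cells. Compound exposure lasted 30-36 h at 37C, with 4.5 mM final sodium butyrate as control, followed by a ONE-Glo read.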
Rab9 promoter act: activators of Rab9 promoter | Huh7 Rab9 promoter-luciferase reporter, luminescence, 24 h | 2.8% of 320,000 active | Potency, µM (highest dose often 9.22 µM), for inactives: top-dose activation, negative = inhibition, most hits filed as activators; note: % of control where 0% means no effect; nearly all actives have a fitted effect of over 60% in size
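Luciferase signal after 10 min detection reagent at ambient indicates Rab9 promoter upregulation; stably transfected Huh7 cells were treated 24 h with compound in DMSO at 37 °C, 5% CO2.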
NPC1 promoter act: NPC1 promoter activation; Huh7 NPC1 promoter luciferase reporter, 24 h; Potency, µM (series often up to 9.22 µM), for the others: at the highest dose activation, usual class: activators; 2.4% of 320,000 active; AID 485313; note: % of control where 0% means no effect; nearly all actives have a fitted effect of over 60% in size
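NPC1 promoter–luciferase Huh7 cells; 24 h compound; luminescence.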
ELG1 genotoxic: inducers of genotoxicity in HEK293T ELG1-luciferase cells. Potency, µM (series often up to 46 µM), inactives show at the highest dose activity change, positive = activation, usual class: activators. 1.3% of 330,000 active. HEK293T ELG1-luciferase reporter, luminescence, 16 h. AID 504466; note: % of control where 0% means no effect; nearly all actives have a fitted effect of over 60% in size
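DMSO vehicle served as control against compound-treated ELG1-luciferase HEK293T cells; exposure lasted 16 hr at 37 °C and 5% CO2, followed by ONE-Glo luminescence detection after 30 min.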
KinaseGlo FLuc: Kinase-Glo luciferase inhibition (counter-screen) | Kinase-Glo luciferase, ATP luminescence, 8 min | 0.28% of 200,000 active | Potency, µM (doses to about 38.3 µM), for inactives: top-dose activity change, negative = inhibition, usual class: inhibitors | Q27757; note: % is set by controls: 0 for no effect and ±100 for the full control effect; nearly all actives have a fitted effect of over 60% in size
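Inhibition of Kinase-Glo luciferase light generation was assessed at 10 uM ATP in pH 7.2 imidazole buffer, with luminescence measured after eight minutes at ambient temperature.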
FLuc counter: counter-screen for miR-21 project: firefly luciferase inhibitors or activators; 6.9% of 360,000 active; P08659; purified FLuc, Km substrates, luminescence inhibition; Potency, µM (top dose mostly 57.5 µM), for the others: at the top dose activity change, negative = inhibition, actives largely listed as inhibitors; AID 588342;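 note: plate controls were vehicle for no effect and reference inhibitor for full effect; nearly all actives have a fitted effect of over 55% in size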
Target sequence (P08659 whole entry, looked up): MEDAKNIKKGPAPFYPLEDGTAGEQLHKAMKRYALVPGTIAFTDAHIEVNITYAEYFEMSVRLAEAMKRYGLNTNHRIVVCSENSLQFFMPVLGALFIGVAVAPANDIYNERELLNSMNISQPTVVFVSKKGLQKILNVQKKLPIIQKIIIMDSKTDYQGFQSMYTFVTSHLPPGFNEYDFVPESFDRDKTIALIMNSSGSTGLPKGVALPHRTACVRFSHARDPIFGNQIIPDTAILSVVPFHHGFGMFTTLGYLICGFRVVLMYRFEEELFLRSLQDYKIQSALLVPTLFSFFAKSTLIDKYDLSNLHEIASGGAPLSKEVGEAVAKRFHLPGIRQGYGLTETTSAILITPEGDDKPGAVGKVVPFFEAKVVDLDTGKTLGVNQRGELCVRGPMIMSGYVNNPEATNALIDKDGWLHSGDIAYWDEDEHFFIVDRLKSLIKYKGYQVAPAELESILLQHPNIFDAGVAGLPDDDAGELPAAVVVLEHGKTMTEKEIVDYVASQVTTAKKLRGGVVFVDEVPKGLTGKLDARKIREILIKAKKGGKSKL
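Purified P. pyralis luciferase (10nM final) with 10uM D-luciferin and 10uM ATP (Km levels) in 50mM Tris acetate pH 7.5, 10mM Mg acetate, 0.01% Tween-20, 0.05% BSA; qHTS 6-point titration, ~60 µM downward; luminescence read.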
Active calls of the source: *; ? = inconclusive; . = no result shown. The list is not random: actives were taken first. Their share in the collection is about 7.5%. Calls come from the whole dose curve; as a rule, active = well fitted curve in the direction sought with a large enough effect; inconclusive = small, poorly fitted or top-dose-only effect, or another doubt; inactive = no such curve, though single readings can be large; an effect the other way counts as inactive or inconclusive. Potency is the fitted concentration of half-maximal effect.

SMILES	SMN2 splice up	Rab9 promoter act	NPC1 promoter act	ELG1 genotoxic	KinaseGlo FLuc	FLuc counter
CCCc1ccc(-c2ccc(F)c(N)c2)nc1	0.71µM*	0.4µM*	0.5µM*	?	?	0.3µM*
CC(C)(C)c1ccc(C(=O)NC(=S)NCC2CCCO2)cc1 (stereo unspecified)	.	12%	7%	4%	.	27µM*
COC(=O)c1sccc1NC(=O)c1ccc(C(C)C)cc1	.	3.5µM*	28%	15%	.	11µM*
N#Cc1c2c(c(-c3ccccc3Cl)[nH]c1=S)CCCC2	-17%	0%	-1%	-1%	-2%	-18%
O=C1N/C(=N/Nc2ccccc2)S/C1=C\c1ccccc1	?	10%	10%	10%	-11%	13µM*
O=S(=O)(c1cccc(C(F)(F)F)c1)n1c(/C=C/c2ccccc2)nc2ccccc21	.	.	.	.	.	12µM*
Cn1cccc1/C=N/NC(=O)c1cccnc1	3%	8%	-2%	0%	-7%	?
CCOC(=O)CSc1nc2ccc(C)cc2cc1C#N	16µM*	1.4µM*	2.8µM*	2.3µM*	-4%	12µM*
CCOC(=O)N1CCN(C(=O)c2cc(COc3cccc(C(F)(F)F)c3)on2)CC1	.	2.8µM*	3.2µM*	?	.	15µM*
COc1ccccc1NC(=O)COC(=O)c1c(C)nn(-c2ccccc2)c1C	.	?	?	14%	.	7.6µM*
CCOC(=O)CC(NC(=O)CCc1c(C)nc2cc(-c3ccccc3)nn2c1C)c1ccc(C)cc1 (stereo unspecified)	-20%	.	.	.	.	-20%
CCN(CC)C(=S)SCC(=O)c1ccc(Br)cc1	?	?	?	?	0%	19µM*
CCCc1c(C(=O)N/N=C/c2sccc2C)nnn1-c1nonc1N	.	-4%	2%	2%	.	4%
Cc1ccc(Nc2nc3ccccc3n3cnnc23)cc1C	.	?	1.1µM*	10%	.	?
c1ccc(N2CCN(c3nc4cc5c(cc4s3)OCO5)CC2)cc1	?	0.71µM*	0.79µM*	11%	0%	1.1µM*
CCOc1ccc(CNC(=O)c2ccc(Sc3ccc(C)cc3)c(N)c2)cc1OC	.	.	.	.	.	-19%
COc1cccc(/C=C/C(=O)c2ccc(NS(=O)(=O)c3ccc(C)cc3)cc2)c1	-48%	-13%	-5%	0%	-1%	13µM*
CCOc1ccccc1NC(=O)c1c(NC(=O)c2cccc(C)c2)sc2c1CCC2	-2%	.	.	.	.	4%
CCOc1ccc2nc(NC(=O)Cc3cccs3)sc2c1	?	?	?	?	18%	12µM*
COc1cc(C(=O)N2CCN(C(=O)COc3ccc4ccccc4c3)CC2)cc(OC)c1OC	-8%	1%	8%	2%	-1%	11µM*
COC(=O)c1sccc1NC(=O)Nc1ccc(C(C)=O)cc1	.	10%	0%	18µM*	.	2.1µM*
COc1ccc(OC)c(NC(=O)CSc2ncc3c(n2)-c2ccccc2N(C)S3(=O)=O)c1	.	.	.	.	.	-1%
O=C(Nc1ccccc1C(=O)OCc1cc(=O)n2nc(C3CC3)sc2n1)c1cccc(F)c1	.	.	.	.	.	-1%
COc1cc(/C=C2\C(=O)NN(c3ccccc3)C2=O)ccc1OCC(N)=O	6%	1%	-10%	0%	-2%	11µM*
Clc1cccc(-n2ncc3c(N4CCCCCC4)ncnc32)c1	.	.	.	.	.	1.7µM*
SMILES	SMN2 splice up	Rab9 promoter act	NPC1 promoter act	ELG1 genotoxic	KinaseGlo FLuc	FLuc counter
CC(C)CCNC(=S)Nc1ccc(Br)cc1	22%	20%	15%	2%	5%	21µM*
COC(=O)CNC(c1ccccc1)c1cc(Br)ccc1NC(=O)c1cc(OC)c(OC)c(OC)c1 (stereo unspecified)	26%	.	.	.	.	-2%
O=C(NC1CCCCC1)c1ccc(Cn2c(SCc3ccccc3F)nc3cccnc32)cc1	.	.	.	.	.	8.5µM*
CC(C)(C)c1ccc2c(c1)N(CC(=O)N1CCCC1)C(=O)CO2	.	-1%	3%	0%	.	-1%
CC(c1ccccn1)N(C)C(=O)c1ccc2nc(Cc3ccccc3F)oc2c1 (stereo unspecified)	.	2.8µM*	?	13µM*	.	6.7µM*
CCCCNC(=O)C1CCC(Cn2c(=O)c3sccc3n(CC(=O)N3CCCC3)c2=O)CC1 (stereo unspecified)	.	.	.	.	.	0%
O=C(Nc1ccc2c(c1)nc1n2CCOC1)c1ccco1	?	4µM*	1.3µM*	?	-15%	13µM*
O=C(COc1ccccc1)Nc1ccncc1	.	-3%	-2%	-1%	-7%	-10%
CCOc1ccc(N(C(=O)c2snc(C(N)=O)c2N)C(C(=O)NCC2CCCO2)c2ccc(C)o2)cc1 (stereo unspecified)	.	1%	0%	0%	.	13µM*
CC(OC(=O)/C=C/c1ccc2ccccc2n1)C(=O)NCc1ccccc1 (stereo unspecified)	.	-3%	-6%	-3%	.	9.5µM*
O=C(/C=C/c1ccccc1)c1ccc(O[C@H]2OC(CO)C(O)C(O)C2O)cc1O (stereo partly specified)	4%	.	.	.	-1%	.
CCCCn1nnc(NC(=O)c2ccc(-c3cccc(Cl)c3)o2)n1	-10%	11%	14%	0%	-2%	?
CSc1ccc(/C=C/C(=O)c2ccc(NC(=O)C(C)C)cc2)cc1	-14%	-10%	-2%	-2%	-2%	9.5µM*
O=S(=O)(NCC1CCCO1)c1ccc(-c2ccc(Cl)cc2)cc1 (stereo unspecified)	-62%	-14%	-9%	4%	-3%	-9%
CCc1nc2ccc(C(=O)NCCc3ccc(OC)cc3OC)cc2nc1CC	.	.	.	.	.	-17%
O=C(NC1CCC(O)CC1)c1ccc(-c2ccc(Cl)cc2)o1 (stereo unspecified)	.	?	?	14%	.	11µM*
O=C(Nc1nccs1)c1ccc(COc2ccc(F)cc2)o1	15%	?	?	3%	-3%	15µM*
O=C(Nc1ccc(F)cc1F)N1CCc2c(sc3c2CCCC3)C1c1ccc(F)cc1 (stereo unspecified)	.	.	.	.	.	5%
N/C(=N\OC(=O)/C=C/c1ccc(Br)cc1)c1ccccn1	18µM*	2.2µM*	1.8µM*	?	-6%	9.5µM*
Brc1ccc(N=Nc2ccc3ccccc3n2)cc1	.	?	?	?	.	0.021µM*
O=C(Nc1ccc2oc(-c3cccc4c(Br)cccc34)nc2c1)c1ccc(Br)cc1	4%	.	.	.	.	-6%
Nc1nc(-c2cc3c(cc2Cl)OCCO3)cs1	.	8%	2%	8%	.	?
Cc1ccc(C(=O)Nc2nc(=O)n(C(=O)CC(C)C)s2)cc1	9%	2%	-1%	0%	5%	?
Cc1ccc2c(nc3s/c(=C\c4ccc(-c5ccccc5C(=O)O)o4)c(=O)n32)c1C	.	-1%	2%	0%	.	5.4µM*
CC(C)C(NC(=O)c1ccc2c(c1)OCCO2)c1nc2ccccc2[nH]1 (stereo unspecified)	.	-7%	-9%	?	.	-1%
S=C(c1ccc(-c2cc(Cl)ccc2Cl)o1)N1CCOCC1	-16%	-3%	1%	0%	-2%	?
O=C(NCC1CCCO1)C(c1cccnc1)N(C(=O)Cc1cccs1)c1ccccc1 (stereo unspecified)	-5%	?	?	10%	-12%	11µM*

Compound activity from PubChem.
